# The source made the active and inactive calls. How the source made its calls: active means hit-call score of the fitted dose curve at least 0.9, where 1 is the maximum; inactive means score below 0.9.
# Assay: CCTE_Padilla_ZF_Score.Spine: CCTE's 144 Hour Post-fertilization zebrafish Assay Score for Spine Malformation, Padilla Lab (AID 2284407)
# Method in brief: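 Spine malformation scored at 6 dpf by two independent blinded observers under stereomicroscope, after static sealed exposure from 6–8 hpf at 26C in Hanks' solution with rinse on 5 dpf. Positive-direction fit against DMSO control.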
row,Structure (SMILES),outcome
1,O=P(O)(O)OCCC(F)(F)C(F)(F)C(F)(F)C(F)(F)C(F)(F)C(F)(F)F,inactive
2,NC(=O)C(F)(F)C(F)(F)C(F)(F)C(F)(F)F,inactive
3,FC(F)(F)C(F)(F)C(F)(F)C(F)(F)C(F)(F)CCI,inactive
4,O=C(O)C(F)(F)C(F)(F)C(F)(F)C(F)(F)C(F)(F)C(F)(F)C(F)(F)C(F)(F)Cl,inactive
5,FC(F)(F)C(F)(F)C(F)(F)C(F)(F)C(F)(F)C(F)(F)C(F)(F)C(F)(F)F,inactive
6,OCC(F)(F)C(F)(F)C(F)(F)C(F)F,inactive
7,FC(F)(F)C(F)(F)C(F)(F)C(F)(F)CCI,inactive
8,FC(F)(F)C(F)(F)C(F)(F)C(F)(F)C(F)(F)C(F)(F)C(F)(F)C(F)(F)CCS,inactive
9,FC(F)(F)C(F)(F)C(F)(F)C(F)(F)C(F)(F)C(F)(F)CC1CO1 (stereo not drawn),inactive
10,O=C(O)C(F)(OC(F)(F)C(F)(OC(F)(F)C(F)(OC(F)(F)C(F)(F)C(F)(F)F)C(F)(F)F)C(F)(F)F)C(F)(F)F (stereo not drawn),inactive
11,FC(F)(Br)C(F)(F)C(F)(F)C(F)(F)C(F)(F)C(F)(F)Br,inactive
12,O=C(O)C(F)(OC(F)(F)C(F)(OC(F)(F)C(F)(F)C(F)(F)F)C(F)(F)F)C(F)(F)F (stereo not drawn),inactive
13,O=C(O)C(F)(F)C(F)(F)C(F)(F)C(F)(F)F,inactive
14,N=C(N)C(F)(F)C(F)(F)C(F)(F)C(F)(F)C(F)(F)C(F)(F)C(F)(F)F,inactive
15,CC(C)(C)C(=O)CC(=O)C(F)(F)C(F)(F)C(F)(F)F,inactive
16,C=CC(=O)OCC(F)(F)C(F)(F)C(F)(F)C(F)(F)COC(=O)C=C,inactive
17,O=C(O)C(F)(F)C(F)(F)C(F)F,inactive
18,Cc1ccc(S(=O)(=O)OCC(F)(F)C(F)(F)C(F)(F)C(F)(F)C(F)(F)C(F)F)cc1,inactive
19,O=C(Cl)C(F)(F)C(F)(F)C(F)(F)C(F)(F)C(F)(F)C(F)(F)C(F)(F)C(F)(F)F,inactive
20,FC(F)(I)C(F)(F)C(F)(F)C(F)(F)I,inactive
21,FC(F)(F)C(F)(F)C(F)(F)C(F)(F)C(F)(F)C(F)(F)CCS,inactive

# Assay: CCTE_Padilla_ZF_Score.Swim_bladder: CCTE's 144 Hour Post-fertilization zebrafish Assay Score for Swim Bladder Malformation, Padilla Lab (AID 2284408)
# Method in brief: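 Swim bladder inflation scored at 6 dpf by two blinded observers under a stereo microscope. Exposure ran from 6–8 hpf in sealed wells of 10% Hanks' at 26C, with rinsing at 5 dpf; DMSO served as baseline.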
Structure (SMILES),outcome,AC50
O=P(O)(O)OCCC(F)(F)C(F)(F)C(F)(F)C(F)(F)C(F)(F)C(F)(F)F,inactive,–
NC(=O)C(F)(F)C(F)(F)C(F)(F)C(F)(F)F,inactive,–
FC(F)(F)C(F)(F)C(F)(F)C(F)(F)C(F)(F)CCI,–,30.4 µM (active)
O=C(O)C(F)(F)C(F)(F)C(F)(F)C(F)(F)C(F)(F)C(F)(F)C(F)(F)C(F)(F)Cl,–,9.95 µM (active)
FC(F)(F)C(F)(F)C(F)(F)C(F)(F)C(F)(F)C(F)(F)C(F)(F)C(F)(F)F,inactive,–
OCC(F)(F)C(F)(F)C(F)(F)C(F)F,inactive,–
FC(F)(F)C(F)(F)C(F)(F)C(F)(F)CCI,inactive,–
FC(F)(F)C(F)(F)C(F)(F)C(F)(F)C(F)(F)C(F)(F)C(F)(F)C(F)(F)CCS,inactive,–
FC(F)(F)C(F)(F)C(F)(F)C(F)(F)C(F)(F)C(F)(F)CC1CO1 (stereo not drawn),inactive,–
O=C(O)C(F)(OC(F)(F)C(F)(OC(F)(F)C(F)(OC(F)(F)C(F)(F)C(F)(F)F)C(F)(F)F)C(F)(F)F)C(F)(F)F (stereo not drawn),inactive,–
FC(F)(Br)C(F)(F)C(F)(F)C(F)(F)C(F)(F)C(F)(F)Br,inactive,–
O=C(O)C(F)(OC(F)(F)C(F)(OC(F)(F)C(F)(F)C(F)(F)F)C(F)(F)F)C(F)(F)F (stereo not drawn),inactive,–
O=C(O)C(F)(F)C(F)(F)C(F)(F)C(F)(F)F,inactive,–
N=C(N)C(F)(F)C(F)(F)C(F)(F)C(F)(F)C(F)(F)C(F)(F)C(F)(F)F,inactive,–
CC(C)(C)C(=O)CC(=O)C(F)(F)C(F)(F)C(F)(F)F,–,27 µM (active)
C=CC(=O)OCC(F)(F)C(F)(F)C(F)(F)C(F)(F)COC(=O)C=C,–,4.37 µM (active)
O=C(O)C(F)(F)C(F)(F)C(F)F,inactive,–
Cc1ccc(S(=O)(=O)OCC(F)(F)C(F)(F)C(F)(F)C(F)(F)C(F)(F)C(F)F)cc1,–,9.81 µM (active)
O=C(Cl)C(F)(F)C(F)(F)C(F)(F)C(F)(F)C(F)(F)C(F)(F)C(F)(F)C(F)(F)F,inactive,–
FC(F)(I)C(F)(F)C(F)(F)C(F)(F)I,–,27.5 µM (active)
FC(F)(F)C(F)(F)C(F)(F)C(F)(F)C(F)(F)C(F)(F)CCS,inactive,–

# Assay: CCTE_Padilla_ZF_Score.Living: CCTE's 144 Hour Post-fertilization zebrafish Assay Score for Viability, Padilla Lab (AID 2284410);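 further: larval death at 6 dpf judged by absent heartbeat or coagulation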
# Method in brief: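 Mortality at 6 dpf, judged as absent heartbeat or coagulation by two blinded observers, after sealed static exposure beginning at 6–8 hpf at 26C. Larvae were rinsed free of chemical at 5 dpf, and activity was fitted relative to DMSO.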
Structure (SMILES),outcome,AC50
O=P(O)(O)OCCC(F)(F)C(F)(F)C(F)(F)C(F)(F)C(F)(F)C(F)(F)F,inactive,–
NC(=O)C(F)(F)C(F)(F)C(F)(F)C(F)(F)F,inactive,–
FC(F)(F)C(F)(F)C(F)(F)C(F)(F)C(F)(F)CCI,inactive,–
O=C(O)C(F)(F)C(F)(F)C(F)(F)C(F)(F)C(F)(F)C(F)(F)C(F)(F)C(F)(F)Cl,–,35.5 µM (active)
FC(F)(F)C(F)(F)C(F)(F)C(F)(F)C(F)(F)C(F)(F)C(F)(F)C(F)(F)F,inactive,–
OCC(F)(F)C(F)(F)C(F)(F)C(F)F,inactive,–
FC(F)(F)C(F)(F)C(F)(F)C(F)(F)CCI,inactive,–
FC(F)(F)C(F)(F)C(F)(F)C(F)(F)C(F)(F)C(F)(F)C(F)(F)C(F)(F)CCS,inactive,–
FC(F)(F)C(F)(F)C(F)(F)C(F)(F)C(F)(F)C(F)(F)CC1CO1 (stereo not drawn),inactive,–
O=C(O)C(F)(OC(F)(F)C(F)(OC(F)(F)C(F)(OC(F)(F)C(F)(F)C(F)(F)F)C(F)(F)F)C(F)(F)F)C(F)(F)F (stereo not drawn),inactive,–
FC(F)(Br)C(F)(F)C(F)(F)C(F)(F)C(F)(F)C(F)(F)Br,inactive,–
O=C(O)C(F)(OC(F)(F)C(F)(OC(F)(F)C(F)(F)C(F)(F)F)C(F)(F)F)C(F)(F)F (stereo not drawn),inactive,–
O=C(O)C(F)(F)C(F)(F)C(F)(F)C(F)(F)F,inactive,–
N=C(N)C(F)(F)C(F)(F)C(F)(F)C(F)(F)C(F)(F)C(F)(F)C(F)(F)F,–,22.2 µM (active)
CC(C)(C)C(=O)CC(=O)C(F)(F)C(F)(F)C(F)(F)F,–,32.8 µM (active)
C=CC(=O)OCC(F)(F)C(F)(F)C(F)(F)C(F)(F)COC(=O)C=C,–,9.44 µM (active)
O=C(O)C(F)(F)C(F)(F)C(F)F,inactive,–
Cc1ccc(S(=O)(=O)OCC(F)(F)C(F)(F)C(F)(F)C(F)(F)C(F)(F)C(F)F)cc1,inactive,–
O=C(Cl)C(F)(F)C(F)(F)C(F)(F)C(F)(F)C(F)(F)C(F)(F)C(F)(F)C(F)(F)F,inactive,–
FC(F)(I)C(F)(F)C(F)(F)C(F)(F)I,inactive,–
FC(F)(F)C(F)(F)C(F)(F)C(F)(F)C(F)(F)C(F)(F)CCS,inactive,–

# — PubChem BioAssay (EPA / NIEHS)
